“And” between values parts separate entries of the source, which are not always exact repeats. Identical values can stand only once. Results filed as inconclusive are left out. A structure can be active in one record and inactive in another. The source made the active and inactive calls. Unless noted, calls follow the shape of the dose curve; as a rule, active = well fitted curve in the direction sought with a large enough effect in the repeat runs; inconclusive = weak or mixed curves; inactive = no such curve, though single readings can be large; an effect the other way counts as inactive or inconclusive.
Assays:
[1] = qHTS assay to identify small molecule agonists of the estrogen receptor beta (ER-beta) signaling pathway - cell viability counter screen (AID 1259380); also: nearly all actives have a fitted effect of over 30% in size
In short: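 HEK293T ER-beta-UAS-bla; 2% CS-FBS; 6 hr pre-plate, 16 hr cpd at 37C/5% CO2; LiveBLAzer read first, then CellTiter-Glo 30 min RT, luminescence.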

[2] = qHTS assay to identify small molecule antagonists of the estrogen receptor beta (ER-beta) signaling pathway - cell viability counter screen (AID 1259382);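 also: HEK293T cells carrying ER-beta-UAS-bla reporter stimulated with estradiol; series mostly up to about 92 µM; nearly all actives have a fitted effect of over 55% in size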
In short: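 Cells: ER-beta-UAS-bla HEK293T, 2,000/well, 2% CS-FBS, 6 hr settle. Cpd + E2 (1nM final), 16 hr, 37C/5% CO2. Bla FRET substrate 2 hr RT, then CellTiter-Glo 30 min RT, luminescence.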

[3] = target: Estrogen receptor (Homo sapiens) (UniProt P03372); assay: qHTS assay to identify small molecule agonists of the estrogen receptor alpha (ER-alpha) signaling pathway in the presence of an antagonist (AID 1259383; calls by dose curve; also: nearly all actives have a fitted effect of over 15% in size; also: potency is read from the fitted curve at half-maximal effect; as to activation: top concentration of the series differs between compounds)
In short: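 VM7Luc4E2, endog. ER-alpha + 4×ERE-luc; charcoal-stripped FBS, phenol red-free, 5 d; 24hr plating; +10.0nM ICI-182,780 (final); cpds 15 conc, 22hr, 37C/5% CO2; ONE-Glo luminescence.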

[4] = qHTS assay to identify small molecule agonists or antagonists of the thyroid stimulating hormone receptor (TSHR) signaling pathway - wild type cell line counter screen (AID 1259384; calls by dose curve)
In short: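 Counter screen in untransfected Hek293: compounds (15-point titration, triplicate) plus phosphodiesterase inhibitor Ro20-1724 added after 18 h plating; 30 min RT. Intracellular cAMP via competitive d2/cryptate immunoassay, 1 h incubation.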

[5] = qHTS assay to identify small molecule agonists of the estrogen receptor alpha (ER-alpha) signaling pathway in the presence of an antagonist - cell viability counter screen (AID 1259386);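 also: series mostly up to about 92 µM; cells exposed to compounds for 22 h at 37 °C before the viability read; nearly all actives have a fitted effect of over 30% in size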
In short: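 VM7Luc4E2, stripped-serum pre-culture 5 d; 24hr plating; +ICI-182,780 10.0nM final; cpds 15 conc, 22hr, 37C/5% CO2; CellTiter-Fluor added at 21hr, fluorescence 1hr later.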

[6] = target: Progesterone receptor (Homo sapiens) (UniProt P06401); assay: qHTS assay to identify small molecule agonists of the progesterone receptor (PR) signaling pathway (AID 1346784; calls by dose curve; also: nearly all actives have a fitted effect of over 30% in size; also: potency is read from the fitted curve at half-maximal effect)
In short: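 Beta-lactamase reporter read-out: after 16 hr compound treatment at 37C and a further 2 hr at room temperature with LiveBLAzer B/G FRET substrate, fluorescence was measured in PR-UAS-bla HEK 293T cells grown in 2% charcoal-stripped serum.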

[7] = target: Progesterone receptor (Homo sapiens) (UniProt P06401); assay: qHTS assay to identify small molecule antagonists of the progesterone receptor (PR) signaling pathway (AID 1346795; active = well fitted inhibition curve with a large enough effect in the signal ratio in the repeat runs, not every such curve was filed as active; the % refers to the signal ratio; also: potency is read from the fitted curve at half-maximal effect)
In short: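 Read-out is fluorescence from the LiveBLAzer B/G FRET substrate, cleaved by a UAS-controlled beta-lactamase in PR-UAS-bla HEK293T cells after 16 hr exposure to compound plus 1 nM promegestone (final), followed by 2 hr at room temperature.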

[8] = qHTS assay to identify small molecule antagonists of the progesterone receptor (PR) signaling pathway - cell viability counter screen (AID 1346798);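 also: HEK293T PR-UAS-bla cells stimulated with the agonist R5020; series mostly up to about 92 µM; nearly all actives have a fitted effect of over 50% in size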
In short: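 HEK293T PR-UAS-bla, 2% charcoal-stripped FBS; 4 hr pre-plate; cpd + R5020, 16 h 37C; LiveBLAzer read first; then CellTiter-Glo 30 min RT, luminescence.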

[9] = qHTS assay to identify small molecule agonists of the progesterone receptor (PR) signaling pathway - cell viability counter screen (AID 1346799; calls by dose curve; also: nearly all actives have a fitted effect of over 45% in size)
In short: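 Luminescence from CellTiter-Glo, added after the beta-lactamase FRET read in the same wells, gave cytotoxicity in PR-UAS-bla HEK293T cells treated with compounds for 16 hr at 37C.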

[10] = qHTS assay to identify small molecule antagonists of the TGF-beta/Smad signaling pathway - cell viability counter screen (AID 1346824); also: nearly all actives have a fitted effect of over 50% in size
In short: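 Cytotoxicity counter-screen run in the same wells as the beta-lactamase Smad reporter read: CellTiter-Glo luminescence after 30 min at room temperature. HEK 293T SBE-bla cells had 5 hr compound exposure at 37 C with TGF-beta1 (0.25 ng/mL stock).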

[11] = qHTS assay to identify small molecule agonists of the TGF-beta/Smad signaling pathway - cell viability counter screen (AID 1346829); also: top concentration of the series differs between compounds; nearly all actives have a fitted effect of over 45% in size
In short: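 Same-well cytotoxicity: CellTiter-Glo added after the 2 hr room-temperature beta-lactamase substrate step, luminescence measured 30 min later; cells had 5 hr of compound at 37 C.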

[12] = qHTS assay to identify small molecule agonists of the TGF-beta/Smad signaling pathway (AID 1346859; active = well fitted activation curve with a large enough effect in the signal ratio in the repeat runs, not every such curve was filed as active; the % refers to the signal ratio; also: series mostly up to about 77 µM)
In short: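 SBE-bla HEK 293T, 4,000 cells/well, plated o/n; cpd in DMSO, 5 hr, 37 C/5% CO2; B/G FRET substrate 2 hr RT; ex 405, em 460/530 nm.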

[13] = target: Thyrotropin-releasing hormone receptor (Homo sapiens) (UniProt P34981); assay: qHTS assay to identify small molecule antagonists of the thyrotropin-releasing hormone receptor (TRHR) signaling pathway (AID 1346877; active = well fitted inhibition curve with a large enough effect in the repeat runs, not every such curve was filed as active; also: series mostly up to about 51 µM)
In short: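 Intracellular calcium fluorescence, read kinetically every second over 3 min, reports TRH-evoked signalling in HEK293 cells carrying TRHR. Test compounds were added 5 min ahead of a 1 nM TRH challenge.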

[14] = target: Thyrotropin-releasing hormone receptor (Homo sapiens) (UniProt P34981); assay: qHTS assay to identify small molecule agonists of the thyrotropin-releasing hormone receptor (TRHR) signaling pathway (AID 1346891; calls by dose curve; also: series mostly up to about 58 µM)
In short: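 Intracellular calcium rise, read as fluorescence every second for 3 min, served as the agonist signal in dye-loaded HEK293 cells expressing TRHR; each compound ran at 15 concentrations in triplicate.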

[15] = Human pregnane X receptor (PXR) small molecule agonists, qHTS cell viability counter screen (AID 1346977); also: nearly all actives have a fitted effect of over 50% in size; also: potency is read from the fitted curve at half-maximal effect
In short: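 PXR-Luc HepG2, 2,000 cells/well, 5% charcoal-stripped FBS; 5hr settle; cpd 24hr, 37C/5% CO2; CellTiter-Fluor at 23hr, read 1hr later (fluorescence).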

[16] = Caspase-3/7 induction in HepG2 cells by small molecules, qHTS assay (AID 1346978); also: nearly all actives have a fitted effect of over 15% in size
In short: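 Caspase-3/7 induction was measured by Caspase-Glo 3/7 luminescence (30 min, room temperature) after a 17 hr compound exposure of wild-type HepG2 cells seeded at 2,000 per well and pre-incubated 5 hr.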

[17] = Caspase-3/7 induction in CHO-K1 cells by small molecules, qHTS cell viability counter screen (AID 1346979); also: nearly all actives have a fitted effect of over 35% in size
In short: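 Cells (CHO-K1, wild type) are plated at 1,500 per well and incubated 5hr. Test compounds in DMSO are then pinned in, followed by 16hr at 37C and 5% CO2. Viability is read by CellTiter-Fluor fluorescence after 1hr.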

[18] = Caspase-3/7 induction in CHO-K1 cells by small molecules, qHTS assay (AID 1346980); also: nearly all actives have a fitted effect of over 15% in size
In short: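 Luminescent Caspase-Glo 3/7 read (30min, room temperature) quantified apoptosis induction. Cells were wild-type CHO-K1, treated with compound for 17hr at 37 C and 5% CO2.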

[19] = Caspase-3/7 induction in HepG2 cells by small molecules, qHTS cell viability counter screen (AID 1346981); also: series mostly up to about 92 µM; nearly all actives have a fitted effect of over 30% in size
In short: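 HepG2, WT, 2,000 cells/well; 5 hr pre-incubation 37 C/5% CO2; compound pin-transferred from DMSO; 16 hr exposure; CellTiter-Fluor, 1 hr; fluorescence read.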

Measured: Potency

Chain of Progesterone receptor (Homo sapiens) (P06401 whole entry, looked up): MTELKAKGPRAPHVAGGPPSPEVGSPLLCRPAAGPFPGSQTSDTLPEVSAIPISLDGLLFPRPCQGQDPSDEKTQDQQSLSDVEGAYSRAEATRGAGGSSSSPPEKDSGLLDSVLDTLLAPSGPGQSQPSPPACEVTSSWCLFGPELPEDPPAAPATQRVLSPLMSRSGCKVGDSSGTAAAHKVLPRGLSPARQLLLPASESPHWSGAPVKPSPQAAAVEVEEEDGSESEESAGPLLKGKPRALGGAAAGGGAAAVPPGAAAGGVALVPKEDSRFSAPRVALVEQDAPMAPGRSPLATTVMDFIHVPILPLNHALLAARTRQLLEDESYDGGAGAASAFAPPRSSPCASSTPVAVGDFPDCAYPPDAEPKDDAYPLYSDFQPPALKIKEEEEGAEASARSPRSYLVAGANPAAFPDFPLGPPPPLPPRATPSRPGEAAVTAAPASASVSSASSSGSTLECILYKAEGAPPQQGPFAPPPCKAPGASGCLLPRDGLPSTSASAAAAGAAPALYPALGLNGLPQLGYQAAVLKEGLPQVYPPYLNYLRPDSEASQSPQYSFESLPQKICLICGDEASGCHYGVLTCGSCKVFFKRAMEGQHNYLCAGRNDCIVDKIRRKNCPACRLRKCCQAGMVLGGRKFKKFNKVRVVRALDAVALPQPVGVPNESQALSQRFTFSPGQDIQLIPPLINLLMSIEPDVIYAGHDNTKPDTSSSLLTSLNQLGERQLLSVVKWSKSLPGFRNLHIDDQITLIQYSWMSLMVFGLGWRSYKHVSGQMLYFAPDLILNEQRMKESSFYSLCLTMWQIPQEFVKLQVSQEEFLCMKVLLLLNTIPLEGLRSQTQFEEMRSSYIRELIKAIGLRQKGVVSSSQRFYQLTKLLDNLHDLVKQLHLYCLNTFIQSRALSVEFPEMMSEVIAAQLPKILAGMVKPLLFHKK
Chain of Estrogen receptor (Homo sapiens) (P03372 whole entry, looked up): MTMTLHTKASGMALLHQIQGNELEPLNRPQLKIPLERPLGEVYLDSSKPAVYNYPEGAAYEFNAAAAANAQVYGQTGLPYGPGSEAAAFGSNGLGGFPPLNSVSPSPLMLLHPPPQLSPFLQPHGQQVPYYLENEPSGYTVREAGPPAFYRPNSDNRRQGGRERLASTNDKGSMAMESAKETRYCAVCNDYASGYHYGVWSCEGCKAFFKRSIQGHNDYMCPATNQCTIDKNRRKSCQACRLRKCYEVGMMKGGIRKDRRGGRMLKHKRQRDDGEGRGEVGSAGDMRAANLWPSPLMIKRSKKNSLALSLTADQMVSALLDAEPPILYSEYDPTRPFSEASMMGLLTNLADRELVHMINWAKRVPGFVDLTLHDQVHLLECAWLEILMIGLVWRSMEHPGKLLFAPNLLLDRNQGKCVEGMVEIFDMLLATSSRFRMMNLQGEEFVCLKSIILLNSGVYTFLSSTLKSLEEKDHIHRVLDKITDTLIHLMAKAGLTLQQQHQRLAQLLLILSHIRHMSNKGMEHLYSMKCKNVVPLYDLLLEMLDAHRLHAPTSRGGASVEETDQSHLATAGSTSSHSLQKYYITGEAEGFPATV
Chain of Thyrotropin-releasing hormone receptor (Homo sapiens) (P34981 whole entry, looked up): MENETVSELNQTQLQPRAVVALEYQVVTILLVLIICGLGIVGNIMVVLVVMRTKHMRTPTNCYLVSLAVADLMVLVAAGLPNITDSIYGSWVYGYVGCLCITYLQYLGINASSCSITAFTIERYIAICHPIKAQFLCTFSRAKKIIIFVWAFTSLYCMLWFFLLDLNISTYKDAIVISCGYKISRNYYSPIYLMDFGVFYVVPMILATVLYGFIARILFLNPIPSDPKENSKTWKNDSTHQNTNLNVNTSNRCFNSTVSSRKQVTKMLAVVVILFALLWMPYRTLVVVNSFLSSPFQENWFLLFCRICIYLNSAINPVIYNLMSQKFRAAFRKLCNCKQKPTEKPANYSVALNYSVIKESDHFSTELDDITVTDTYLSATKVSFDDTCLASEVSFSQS

COCC(=O)N(c1c(C)cccc1C)C(C)C(=O)OC (centres undefined)
inactive: all assays above

CC[N+](CC)(CC)CC
not listed: [3] | [13] | [14]
inactive: all other assays above

C1CCC(NC2CCCCC2)CC1
inactive: all assays above

O=C(O)C(Cl)Cl
inactive: all assays above

O=C(O)CCl
not listed: [3]
inactive: all other assays above

O=C(O)COc1ccc(Cl)cc1Cl
not listed: [3] | [4] | [13] | [14]
inactive: all other assays above

CCCCCC[n+]1ccccc1
not listed: [3] | [4] | [13] | [14] | [15]
inactive: all other assays above

Cc1cc(-c2ccc(N)c(C)c2)ccc1N
2.14 µM (active) and inactive: [3]
active: [7] 61.8 µM and 48.4 µM and 17.2 µM
not listed: [1] | [4] | [13] | [14]
inactive: all other assays above

CCCCCCn1cc[n+](C)c1
active: [15] 13.9 µM
not listed: [3] | [4] | [13] | [14]
inactive: all other assays above

CCCC[n+]1cccc(C)c1
not listed: [3] | [4]
inactive: all other assays above

CC[N+]1(C)CCCC1
19.8 µM (active) and inactive: [6]
not listed: [3] | [4] | [13] | [14]
inactive: all other assays above

CCCCn1cc[n+](C)c1
not listed: [3] | [4] | [6] | [7] | [13] | [14]
inactive: all other assays above

O=c1[nH]c(=O)n(Cl)c(=O)n1Cl
not listed: [3] | [4]
inactive: all other assays above

O=[N+]([O-])c1ccccc1O
not listed: [3] | [4]
inactive: all other assays above

— PubChem BioAssay (Tox21)
